This note sets out measurements from PubChem BioAssay (EPA / NIEHS).

Assay [1] can be described thus: ATG_CRE_CIS: Attagene CIS-FACTORIAL HepG2 Assay for human cAMP Responsive Element (CRE) binding protein 3 (AID 2282926). As to conditions: HepG2 CRE cis-reporter, Attagene multiplexed mRNA; actives raise or lower the signal. The method, boiled down: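 Liver-derived HepG2, transfected with a CRE-containing reporter panel, exposed 24 h; transcript levels sized and quantified by capillary electrophoresis of labelled amplicons; signal changes either way referenced to vehicle.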

For assay [2], the target named is CCAAT/enhancer-binding protein beta (Homo sapiens) (UniProt P17676). Briefly: ATG_C_EBP_CIS: Attagene CIS-FACTORIAL HepG2 Assay for human CCAAT/Enhancer Binding Protein (C/EBP) beta (AID 2282927). As to conditions: HepG2 Attagene cis-factorial transcription factor reporter; actives raise or lower the signal. The method, boiled down:
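Following a 24 h incubation with test chemical, transfected HepG2 cells yielded RNA whose reporter transcripts were quantified by RT-PCR and fluorescent capillary electrophoresis, with DMSO serving as baseline for bidirectional fitting.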

The target in assay [3] is Aryl hydrocarbon receptor (Homo sapiens) (UniProt P35869). Description: ATG_Ahr_CIS: Attagene CIS-FACTORIAL HepG2 Assay for human Aryl Hydrocarbon Receptor (Ahr) (AID 2282930). As to conditions: HepG2 AhR cis-factorial reporter transcription; actives raise or lower the signal. The method, boiled down:
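Values derive from bidirectional fitting against DMSO negative control. Underlying signal: cis-element reporter mRNA in transiently transfected HepG2, harvested 24 h post-dose and measured by RT-PCR plus capillary electrophoresis.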

Assay [4] in a line: ATG_AP_1_CIS: Attagene CIS-FACTORIAL HepG2 Assay for human Activator Protein 1 (AP-1) (AID 2282931). As to conditions: HepG2 Attagene cis-factorial AP-1 reporter mRNA; actives raise or lower the signal. The method, boiled down: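 After 24 h incubation with test chemical, RNA from transfected HepG2 cells was reverse-transcribed, amplified, fluorescently labelled and digested before capillary electrophoresis. Reporters were driven by cis-regulatory promoters; activity fitted bidirectionally versus DMSO.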

A short description of assay [5]: ATG_BRE_CIS: Attagene CIS-FACTORIAL HepG2 Assay for human Bone Morphogenetic Protein (BMP) Response Element (BRE) (AID 2282933). As to conditions: HepG2 BMP response element reporter, Attagene transcription factor profiling; actives raise or lower the signal. The essentials:
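HepG2 cells transiently transfected with CIS reporter units (endogenous TF activity, BMP response element), dosed 24 h. Reporter mRNA quantified by RT-PCR, fluorescent labelling and capillary electrophoresis; bidirectional fit vs DMSO baseline.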

Assay [6] is described as follows: ATG_E_Box_CIS: Attagene CIS-FACTORIAL HepG2 Assay for human Enhancer Box (E-box) (AID 2282936). As to conditions: HepG2 E-box cis-reporter transcription, actives raise or lower the signal. The essentials: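 Endogenous transcription factor activity was sensed in human HepG2 liver cells through transfected cis-promoter reporter units. After 24 h of dosing, total RNA was reverse-transcribed and reporter cDNA resolved by capillary electrophoresis.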

A short description of assay [7]: ATG_M_19_CIS: Attagene CIS-FACTORIAL HepG2 Assay for M19 Transcription Factor (Internal Marker) (AID 2282939). As to conditions: HepG2 Attagene CIS-FACTORIAL M19 internal marker reporter; actives raise or lower the signal. The method, boiled down:
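HepG2 cells transiently transfected with cis-regulated multiplexed reporter units, dosed 24 h. Reporter mRNA quantified by RT-PCR and capillary electrophoresis; internal background marker fitted bidirectionally versus DMSO.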

A short description of assay [8]: ATG_GLI_CIS: Attagene CIS-FACTORIAL HepG2 Assay for human Zinc Finger Protein GLI1 (AID 2282945). The conditions noted are these: HepG2, Attagene cis-factorial reporter mRNA, GLI element; actives raise or lower the signal. The method, boiled down:
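HepG2 cells transiently transfected with cis-promoter multiplexed reporter units report endogenous transcription factor activity. After 24 h chemical exposure, reporter mRNA was quantified by RT-PCR, 6-FAM labelling, HpaI digestion and capillary electrophoresis, with bidirectional fitting against DMSO.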

Assay [9] in a line: ATG_M_06_CIS: Attagene CIS-FACTORIAL HepG2 Assay for M06 Transcription Factor (Internal Marker) (AID 2282950). The conditions noted are these: HepG2 Attagene CIS-FACTORIAL M06 internal marker reporter; actives raise or lower the signal. The method, boiled down: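 Internal background marker within multiplexed cis-reporter HepG2 system. Cells transiently transfected, dosed 24 h; reporter mRNA measured by RT-PCR, HpaI digestion and capillary electrophoresis. Bidirectional fit relative to DMSO.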

Assay [10] addresses Hepatocyte nuclear factor 6 (Homo sapiens) (UniProt Q9UBC0). Briefly: ATG_HNF6_CIS: Attagene CIS-FACTORIAL HepG2 Assay for human Hepatocyte Nuclear Factor 6 (HNF6) (AID 2282952). The conditions noted are these: HepG2 Attagene cis-factorial HNF6 reporter transcription; actives raise or lower the signal. The method, boiled down:
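Twenty-four-hour chemical treatment of reporter-transfected HepG2 cells precedes RNA isolation, DNase-treated reverse transcription and PCR of reporter sequences. Labelled fragments are sized by capillary electrophoresis and fitted bidirectionally versus DMSO.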

For assay [11], the target named is Heat shock factor protein 1 (Homo sapiens) (UniProt Q00613). Briefly: ATG_HSE_CIS: Attagene CIS-FACTORIAL HepG2 Assay for human Heat Shock Transcription Factor 1 (HSE) (AID 2282953). The conditions noted are these: HepG2 HSE cis-reporter, Attagene RNA transcription; actives raise or lower the signal. The essentials:
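HepG2 cells transfected with cis-promoter reporter units sensing endogenous transcription factor activity; reporter mRNA quantified 24 h post-dose by RT-PCR and capillary electrophoresis of 6-FAM-labelled products. Bidirectional fitting against DMSO.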

Assay [12] can be described thus: ATG_TA_CIS: Attagene CIS-FACTORIAL HepG2 Assay for human TA Basal Promoter (AID 2282964). As to conditions: HepG2 Attagene CIS-factorial TA basal promoter reporter; actives raise or lower the signal. The essentials: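 HepG2 cells transiently transfected with multiple reporter units under cis promoter elements, reporting endogenous transcription factor activity; this endpoint tracks the TA basal promoter as background control. Reporter mRNA after 24 h dosing measured by RT-PCR/capillary electrophoresis; bidirectional fits versus DMSO.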

Assay [13] has as its target X-box-binding protein 1 (Homo sapiens) (UniProt P17861). Description: ATG_Xbp1_CIS: Attagene CIS-FACTORIAL HepG2 Assay for human X-box Binding Protein 1 (XBP1) (AID 2282972). As to conditions: HepG2 XBP1 cis-element reporter, Attagene multiplex; actives raise or lower the signal. The essentials:
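Changes in reporter transcript abundance, read by RT-PCR and capillary electrophoresis, reflect endogenous transcription factor activity. Transfected HepG2 cells received compound for 24 hours; DMSO defined baseline for bidirectional analysis.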

Assay [14] concerns the target Myc proto-oncogene protein (Homo sapiens) (UniProt P01106). Description: ATG_Myc_CIS: Attagene CIS-FACTORIAL HepG2 Assay for human Myelocytomatosis (Myc) Proto-Oncogene Transcription Factor (AID 2282990). As to conditions: HepG2, Attagene cis-reporter transcription factor activity; actives raise or lower the signal. The essentials:
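Multiplexed cis-reporter transcription in HepG2 cells after 24 h chemical treatment. Reporter mRNA measured by RT-PCR and capillary electrophoresis fluorescence; activity fitted bidirectionally against DMSO control.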

Assay [15] in a line: ATG_NRF2_ARE_CIS: Attagene CIS-FACTORIAL HepG2 Assay for human Nuclear Factor Erythroid 2 Related Factor 2 (NFR2) response to Antioxidant Response Elements (ARE) (AID 2282992). As to conditions: HepG2 Attagene ARE/NRF2 reporter, transcription factor activity; actives raise or lower the signal. The method, boiled down:
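Using transiently transfected HepG2 cells exposed for 24 h, reporter mRNA levels were determined by RT-PCR with fluorescent primer extension and capillary electrophoresis, analysed for gain or loss of signal against DMSO.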

Assay [16] in a line: ATG_Oct_MLP_CIS: Attagene CIS-FACTORIAL HepG2 Assay for human Octamer-Binding Transcription Factor (Oct) (AID 2282993). As to conditions: HepG2 Attagene cis-factorial Oct reporter, mRNA; actives raise or lower the signal. The method, boiled down: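 HepG2 cells transiently transfected with cis-element-driven reporter transcription units (endogenous TF activity); 24 h compound exposure. Reporter mRNA quantified by RT-PCR, 6-FAM labelling, HpaI digestion and capillary electrophoresis; bidirectional fit versus DMSO baseline.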

In assay [17] the target is Hypoxia-inducible factor 1-alpha (Homo sapiens) (UniProt Q16665). Description: ATG_HIF1a_CIS: Attagene CIS-FACTORIAL HepG2 Assay for human Hypoxia Inducible Factor 1 (HIF1A) (AID 2282951). As to conditions: HepG2 Attagene cis-factorial HIF1a reporter transcription; actives raise or lower the signal. The method, boiled down: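 Endogenous-TF cis reporter readout, human HepG2 cells, 24 h incubation; mRNA detected via RT-PCR and capillary electrophoresis fluorescence; DMSO-normalised bidirectional fitting.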
Sequence of Hypoxia-inducible factor 1-alpha (Homo sapiens) (Q16665 whole entry, looked up): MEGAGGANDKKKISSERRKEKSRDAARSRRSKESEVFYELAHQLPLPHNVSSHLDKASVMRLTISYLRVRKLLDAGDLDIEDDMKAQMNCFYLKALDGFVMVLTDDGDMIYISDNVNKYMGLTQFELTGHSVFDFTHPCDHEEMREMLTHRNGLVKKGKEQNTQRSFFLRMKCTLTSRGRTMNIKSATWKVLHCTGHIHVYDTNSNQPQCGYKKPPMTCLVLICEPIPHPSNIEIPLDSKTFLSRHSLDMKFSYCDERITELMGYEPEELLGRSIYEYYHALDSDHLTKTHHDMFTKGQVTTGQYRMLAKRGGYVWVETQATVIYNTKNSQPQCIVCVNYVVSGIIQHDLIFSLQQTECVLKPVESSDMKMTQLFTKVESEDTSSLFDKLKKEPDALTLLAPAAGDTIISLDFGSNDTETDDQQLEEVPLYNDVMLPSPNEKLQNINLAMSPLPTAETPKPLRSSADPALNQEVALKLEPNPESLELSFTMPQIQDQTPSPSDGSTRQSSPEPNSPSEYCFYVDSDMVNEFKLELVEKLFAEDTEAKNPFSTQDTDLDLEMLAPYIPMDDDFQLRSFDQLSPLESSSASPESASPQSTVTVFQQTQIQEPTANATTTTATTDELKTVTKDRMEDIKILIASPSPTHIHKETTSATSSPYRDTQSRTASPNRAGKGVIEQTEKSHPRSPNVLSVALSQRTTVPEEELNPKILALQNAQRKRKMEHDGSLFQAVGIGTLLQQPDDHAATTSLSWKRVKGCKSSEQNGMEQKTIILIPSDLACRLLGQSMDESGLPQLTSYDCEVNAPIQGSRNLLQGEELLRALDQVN

Assay [18] is described as follows: ATG_VDRE_CIS: Attagene CIS-FACTORIAL HepG2 Assay for human Vitamin D Receptor Element (VDRE) (AID 2282968). As to conditions: HepG2 VDRE cis-reporter transcription, actives raise or lower the signal. The essentials:
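Steps: transfect HepG2 with multiple reporter transcription units; dose chemicals 24 h; isolate RNA; RT-PCR; label with 6-FAM primer extension; HpaI digest; capillary electrophoresis. Curves fitted both directions against DMSO.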

Assay [19] has as its target Nuclear respiratory factor 1 (Homo sapiens) (UniProt Q16656). Description: ATG_NRF1_CIS: Attagene CIS-FACTORIAL HepG2 Assay for human Nuclear Respiratory Factor 1 (NRF1) Orphan Gene (AID 2282987). The conditions noted are these: HepG2 NRF1 cis-element reporter, Attagene multiplex; actives raise or lower the signal. The essentials:
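Endogenous factor activity was captured via cis-element-driven reporter transcripts in HepG2 cells. Following 24 h chemical treatment, transcripts were quantified by RT-PCR and capillary electrophoresis.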

The target in assay [20] is Cellular tumor antigen p53 (Homo sapiens) (UniProt P04637). Description: ATG_p53_CIS: Attagene CIS-FACTORIAL HepG2 Assay for human p53 Transcription Factor (AID 2282994). The conditions noted are these: HepG2 p53 cis-element reporter, Attagene mRNA; actives raise or lower the signal. The method, boiled down: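 In HepG2 cells, reporter transcription units under cis-regulatory promoters were transiently introduced. Following 24 h treatment, RNA was processed to labelled, digested cDNA fragments read by capillary electrophoresis; fitting was bidirectional versus DMSO.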
Sequence of Cellular tumor antigen p53 (Homo sapiens) (P04637 whole entry, looked up, the tested form may be a part): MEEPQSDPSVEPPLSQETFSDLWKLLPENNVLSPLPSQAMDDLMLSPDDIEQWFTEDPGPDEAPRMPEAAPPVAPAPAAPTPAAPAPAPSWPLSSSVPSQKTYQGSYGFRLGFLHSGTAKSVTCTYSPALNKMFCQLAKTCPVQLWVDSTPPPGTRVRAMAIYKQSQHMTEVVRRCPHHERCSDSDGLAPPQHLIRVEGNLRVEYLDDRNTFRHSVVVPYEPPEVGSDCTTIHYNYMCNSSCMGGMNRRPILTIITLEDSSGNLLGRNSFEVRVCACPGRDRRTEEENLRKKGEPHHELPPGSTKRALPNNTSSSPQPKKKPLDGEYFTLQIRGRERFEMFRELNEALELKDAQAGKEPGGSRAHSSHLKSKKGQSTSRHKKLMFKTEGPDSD

The structures appear in SMILES notation. Activity calls are given as the source filed them. How the source made its calls: active means hit-call score of the fitted dose curve at least 0.9, where 1 is the maximum; inactive means score below 0.9.

Sequence of CCAAT/enhancer-binding protein beta (Homo sapiens) (P17676 whole entry, looked up): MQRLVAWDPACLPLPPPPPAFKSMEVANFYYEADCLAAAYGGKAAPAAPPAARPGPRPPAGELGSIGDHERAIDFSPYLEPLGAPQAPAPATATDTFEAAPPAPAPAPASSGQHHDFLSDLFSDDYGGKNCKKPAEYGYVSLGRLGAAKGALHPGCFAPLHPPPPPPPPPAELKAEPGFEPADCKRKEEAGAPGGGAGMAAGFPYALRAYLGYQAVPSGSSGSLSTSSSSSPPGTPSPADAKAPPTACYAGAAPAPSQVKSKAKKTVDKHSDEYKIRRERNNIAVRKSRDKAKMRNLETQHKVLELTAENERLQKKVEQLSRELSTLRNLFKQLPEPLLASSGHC
Sequence of Myc proto-oncogene protein (Homo sapiens) (P01106 whole entry, looked up): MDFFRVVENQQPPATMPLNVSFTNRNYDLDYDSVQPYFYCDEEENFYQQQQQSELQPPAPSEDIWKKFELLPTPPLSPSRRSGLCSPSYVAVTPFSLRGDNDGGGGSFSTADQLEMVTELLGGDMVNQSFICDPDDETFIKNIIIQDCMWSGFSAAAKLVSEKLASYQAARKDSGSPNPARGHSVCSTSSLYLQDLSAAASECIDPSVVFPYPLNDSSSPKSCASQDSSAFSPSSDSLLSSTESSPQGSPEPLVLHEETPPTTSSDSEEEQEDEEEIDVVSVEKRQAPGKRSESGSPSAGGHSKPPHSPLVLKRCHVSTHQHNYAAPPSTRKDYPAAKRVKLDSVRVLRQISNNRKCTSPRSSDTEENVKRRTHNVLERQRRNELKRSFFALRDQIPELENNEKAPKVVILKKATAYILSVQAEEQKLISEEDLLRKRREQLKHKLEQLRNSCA
Sequence of Heat shock factor protein 1 (Homo sapiens) (Q00613 whole entry, looked up): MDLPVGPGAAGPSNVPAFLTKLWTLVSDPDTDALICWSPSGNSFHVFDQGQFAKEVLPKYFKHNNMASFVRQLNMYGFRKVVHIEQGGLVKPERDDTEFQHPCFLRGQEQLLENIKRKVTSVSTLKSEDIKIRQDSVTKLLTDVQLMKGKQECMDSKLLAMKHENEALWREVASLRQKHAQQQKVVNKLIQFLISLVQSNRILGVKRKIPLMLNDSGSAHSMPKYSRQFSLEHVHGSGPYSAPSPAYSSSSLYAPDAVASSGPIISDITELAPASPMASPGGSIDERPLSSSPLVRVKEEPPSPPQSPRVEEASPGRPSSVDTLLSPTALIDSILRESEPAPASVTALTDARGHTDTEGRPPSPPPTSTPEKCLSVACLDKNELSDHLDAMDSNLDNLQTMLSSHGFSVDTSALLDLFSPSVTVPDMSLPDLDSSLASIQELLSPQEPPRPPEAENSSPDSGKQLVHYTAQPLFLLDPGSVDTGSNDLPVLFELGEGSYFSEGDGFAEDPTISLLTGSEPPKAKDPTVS
Sequence of Aryl hydrocarbon receptor (Homo sapiens) (P35869 whole entry, looked up): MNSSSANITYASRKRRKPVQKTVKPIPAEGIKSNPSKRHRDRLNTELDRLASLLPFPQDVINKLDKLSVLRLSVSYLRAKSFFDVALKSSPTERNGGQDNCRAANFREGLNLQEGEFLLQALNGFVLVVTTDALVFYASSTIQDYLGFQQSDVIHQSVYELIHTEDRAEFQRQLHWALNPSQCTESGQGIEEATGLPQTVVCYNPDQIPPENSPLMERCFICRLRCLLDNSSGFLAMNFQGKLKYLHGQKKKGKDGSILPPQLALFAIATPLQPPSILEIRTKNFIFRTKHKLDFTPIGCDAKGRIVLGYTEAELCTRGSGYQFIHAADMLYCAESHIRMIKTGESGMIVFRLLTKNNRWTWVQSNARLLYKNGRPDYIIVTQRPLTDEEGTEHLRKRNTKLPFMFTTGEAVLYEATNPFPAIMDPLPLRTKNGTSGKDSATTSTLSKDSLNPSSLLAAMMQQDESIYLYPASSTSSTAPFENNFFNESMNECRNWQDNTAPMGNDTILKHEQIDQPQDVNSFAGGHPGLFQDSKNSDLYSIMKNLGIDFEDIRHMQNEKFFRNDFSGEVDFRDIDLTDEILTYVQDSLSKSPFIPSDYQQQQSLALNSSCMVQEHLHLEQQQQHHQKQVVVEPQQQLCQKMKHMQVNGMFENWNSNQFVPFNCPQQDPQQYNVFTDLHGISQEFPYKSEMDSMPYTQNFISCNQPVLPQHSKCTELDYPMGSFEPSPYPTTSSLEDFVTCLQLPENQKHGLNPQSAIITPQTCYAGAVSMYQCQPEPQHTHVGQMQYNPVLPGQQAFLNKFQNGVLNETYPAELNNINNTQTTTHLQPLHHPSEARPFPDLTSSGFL
Sequence of Nuclear respiratory factor 1 (Homo sapiens) (Q16656 whole entry, looked up): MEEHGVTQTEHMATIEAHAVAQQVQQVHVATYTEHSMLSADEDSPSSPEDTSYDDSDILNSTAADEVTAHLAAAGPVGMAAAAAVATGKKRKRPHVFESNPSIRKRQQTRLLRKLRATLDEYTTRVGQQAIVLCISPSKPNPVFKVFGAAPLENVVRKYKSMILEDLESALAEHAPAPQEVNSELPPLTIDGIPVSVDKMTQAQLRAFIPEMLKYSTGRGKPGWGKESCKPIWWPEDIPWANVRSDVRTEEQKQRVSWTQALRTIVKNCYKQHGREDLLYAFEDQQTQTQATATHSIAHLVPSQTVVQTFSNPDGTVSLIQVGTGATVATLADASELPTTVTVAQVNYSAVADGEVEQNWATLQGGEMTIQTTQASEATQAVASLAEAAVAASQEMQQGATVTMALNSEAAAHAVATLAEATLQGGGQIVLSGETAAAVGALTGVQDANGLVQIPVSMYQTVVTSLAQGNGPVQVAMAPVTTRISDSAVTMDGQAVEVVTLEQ
Sequence of X-box-binding protein 1 (Homo sapiens) (P17861 whole entry, looked up): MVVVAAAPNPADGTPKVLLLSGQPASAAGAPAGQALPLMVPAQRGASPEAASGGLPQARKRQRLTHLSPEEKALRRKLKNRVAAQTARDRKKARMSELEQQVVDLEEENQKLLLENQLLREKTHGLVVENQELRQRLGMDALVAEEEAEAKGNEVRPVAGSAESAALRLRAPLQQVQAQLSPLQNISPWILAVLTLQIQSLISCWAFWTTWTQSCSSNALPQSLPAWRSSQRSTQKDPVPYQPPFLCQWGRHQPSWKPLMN
Sequence of Hepatocyte nuclear factor 6 (Homo sapiens) (Q9UBC0 whole entry, looked up, the tested form may be a part): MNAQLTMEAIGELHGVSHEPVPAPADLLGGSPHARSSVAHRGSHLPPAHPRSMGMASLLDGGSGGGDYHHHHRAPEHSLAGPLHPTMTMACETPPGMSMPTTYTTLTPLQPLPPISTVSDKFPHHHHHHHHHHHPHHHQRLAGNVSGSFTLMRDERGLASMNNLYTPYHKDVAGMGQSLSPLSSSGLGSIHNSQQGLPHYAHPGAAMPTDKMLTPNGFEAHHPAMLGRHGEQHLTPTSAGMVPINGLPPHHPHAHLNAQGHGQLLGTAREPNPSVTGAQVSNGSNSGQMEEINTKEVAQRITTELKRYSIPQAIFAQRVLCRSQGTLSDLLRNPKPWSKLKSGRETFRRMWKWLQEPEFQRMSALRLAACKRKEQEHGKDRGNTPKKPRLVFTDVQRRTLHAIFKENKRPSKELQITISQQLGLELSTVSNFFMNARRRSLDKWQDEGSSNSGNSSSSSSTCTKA

On to `C[N+](C)(C)CC(=O)O`, for which the outcome in [1], in assay [2], in assay [3], in [4], in assay [5] and in assay [6] was inactive. Further, the molecule was called inactive in [7], in [8], in assay [9], in assay [10], in assay [11] and in assay [12]. Further, the molecule was called inactive in assay [13], in [14], in assay [15] and in assay [16].

By AC50 is commonly meant the concentration at which the activity in the assay is half-maximal. On to `CN1C[C@H](C(=O)N[C@]2(C)O[C@@]3(O)[C@@H]4CCCN4C(=O)[C@H](Cc4ccccc4)N3C2=O)C=C2c3cccc4[nH]cc(c34)C[C@H]21`, for which the outcome in assay [1], in [2], in assay [3], in [5], in assay [8] and in assay [9] was inactive. In addition, the call in assay [17], in assay [10], in [11], in assay [12], in assay [13] and in assay [19] was inactive. The outcome in assay [14], in [16] and in [20] was inactive. For the same molecule, the AC50 was 23.1 µM (active) in assay [4], 966 nM (active) in assay [18] and 27 µM (active) in [15].

Regarding `C=C(Cl)CCl`, the outcome in assay [1], in assay [2], in assay [4], in assay [5], in assay [6] and in assay [7] was inactive. Further, the result in assay [8], in assay [9], in assay [17], in assay [10], in assay [11] and in assay [18] was inactive. For the same molecule, the outcome in assay [13], in assay [19], in [14], in [15], in assay [16] and in assay [20] was inactive.

As to `CCOC(=O)N(C)N=O`, the outcome in assay [1], in [2], in [3], in assay [4], in [6] and in assay [8] was inactive. The result in assay [9], in assay [17], in [10], in [11], in assay [12] and in [18] was inactive. Further, the call in assay [13], in assay [19], in [14], in assay [15], in assay [16] and in [20] was inactive.
